ANO1 activ – mouse TMEM16A channel activation, primary screen; Q8BHY3; HEK293 TMEM16A/YFP-H148Q/I152L, iodide quench fluorescence; stronger effect = lower value; B-score at 10 µM; hit rate 0.3% among 340,000; AID 623877;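 active = fluorescence-ratio B-score plate-corrected deviation score at least 3 library SD below zero, with starting fluorescence score within 5 deviations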;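 also: channel opened by trigger with iodide after compound preincubation; score built on the fluorescence ratio of max minus min over baseline; more negative score means more quench and so TMEM16A activation or potentiation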
Target sequence (Q8BHY3 whole entry, looked up): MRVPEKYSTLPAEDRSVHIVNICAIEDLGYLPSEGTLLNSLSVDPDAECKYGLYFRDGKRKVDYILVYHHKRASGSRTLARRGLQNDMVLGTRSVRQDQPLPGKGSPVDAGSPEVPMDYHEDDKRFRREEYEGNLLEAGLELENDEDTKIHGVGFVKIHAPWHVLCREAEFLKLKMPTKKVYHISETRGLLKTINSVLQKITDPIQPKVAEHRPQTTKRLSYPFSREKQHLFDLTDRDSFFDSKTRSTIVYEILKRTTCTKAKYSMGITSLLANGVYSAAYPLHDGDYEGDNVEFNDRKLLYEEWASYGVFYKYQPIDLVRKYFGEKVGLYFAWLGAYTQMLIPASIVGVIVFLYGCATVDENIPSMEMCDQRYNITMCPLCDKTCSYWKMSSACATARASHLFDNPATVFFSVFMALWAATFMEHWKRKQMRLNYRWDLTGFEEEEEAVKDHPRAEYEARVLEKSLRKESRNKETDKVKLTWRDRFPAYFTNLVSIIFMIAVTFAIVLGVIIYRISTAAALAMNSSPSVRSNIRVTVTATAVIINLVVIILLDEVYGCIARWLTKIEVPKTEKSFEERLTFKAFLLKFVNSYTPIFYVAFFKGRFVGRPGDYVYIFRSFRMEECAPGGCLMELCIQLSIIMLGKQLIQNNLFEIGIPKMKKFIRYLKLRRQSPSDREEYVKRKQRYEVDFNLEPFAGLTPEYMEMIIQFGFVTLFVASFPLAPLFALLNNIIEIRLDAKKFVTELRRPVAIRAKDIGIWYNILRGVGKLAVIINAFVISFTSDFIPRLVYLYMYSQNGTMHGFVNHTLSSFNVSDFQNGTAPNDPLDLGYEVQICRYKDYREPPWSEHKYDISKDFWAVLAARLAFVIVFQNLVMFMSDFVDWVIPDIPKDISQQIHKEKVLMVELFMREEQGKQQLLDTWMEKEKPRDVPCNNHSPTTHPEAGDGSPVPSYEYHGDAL
IDE inh – inhibitors of human insulin-degrading enzyme in cells | inhibition, % at 5.59 µM | hit rate 0.41% among 320,000 | HEK cells, FAbetaB cleavage, fluorescence polarization | P14735;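 active = percent inhibition above the average of all tested compounds plus 3 SD, set per screening campaign, cut at about 16% in these data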;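 also: IDE supplied by intact live HEK cells; FP after avidin binding of uncleaved biotin substrate so inhibition keeps polarization high; 0% = DMSO wells and 100% = 60 µM reference IDE inhibitor Ii1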
CHT allo act – allosteric activators of human choline transporter CHT. hit rate 0.49% among 310,000. AID 488977. CHT-expressing cells, membrane potential dye, choline EC20; stronger effect = higher value; LV-AA mutant CHT in HEK293 cells. Q9GZV3. B-score at 10 µM;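 active = initial fluorescence not abnormally high and integrated response B-score, plate-corrected, over 3 SD above library mean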
CHT block – inhibits the human high affinity choline transporter | B-score at 10 µM | hit rate 0.86% among 310,000 | AID 488975 | CHT-expressing cells, membrane potential dye, choline response; stronger effect = lower value;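 active = B-score over 3 SD under the library average, and starting fluorescence ratio not unusually high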;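 also: choline stimulus applied at its EC90 after an EC20 pre-addition; B-score computed on integrated fluorescence ratio after choline addition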
IDE act – boosts human insulin-degrading enzyme activity in HEK cells; P14735; FAbeta-B cleavage, fluorescence polarization; 0% vehicle, 100% cell-free pure enzyme wells; activation, % at 5.96 µM; hit rate 0.073% among 340,000;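 active = activation above the mean of all tested compounds plus 3 SD, set per screening campaign, cut at about 17% in these data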
TMEM16A inh – inhibitors of mouse TMEM16A calcium-activated chloride channel | HEK293 TMEM16A/YFP iodide influx fluorescence, ionomycin | normalized B-score (activity score, 25-100; higher = stronger inhibition) at 10 µM | hit rate 1.2% among 310,000;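 active = ratio plate-corrected score three or more library SD toward inhibition, starting fluorescence score within five deviations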;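 also: score derived from kinetic fluorescence span divided by baseline fluorescence per well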
CHT activ conf – human CHT activation, confirmatory screen; activation, % at 10 µM; hit rate 91% among 2,500; CHT-expressing cells, membrane potential dye fluorescence (FDSS); % of choline EC20–EC90 response window; HEK293 expressing CHT LV-AA mutant; choline added at its EC20; shares compounds with CHT allo act;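 active = primary screen active, with duplicate mean activation above negative control mean plus 3 SD, cut at about 11% in these data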
HEK293 MP dye – activity in parental HEK293 cells lacking CHT; shares compounds with CHT allo act; membrane potential dye fluorescence (FDSS); measured after EC20 choline addition; ratio readout change at 10 µM, hits read low; hit rate 62% among 2,500; AID 623908;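 active = duplicate-averaged ratio beyond 3 SD from buffer wells, up or down, though filed actives are nearly all decreases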
* = called active by the depositor; i = inactive; x = no result given; ! = not confirmed by another sample. Shown are actives, neighbours in structure and some others; about 2.7% of the full set was active somewhere.

SMILES | ANO1 activ | IDE inh | CHT allo act | CHT block | IDE act | TMEM16A inh | CHT activ conf | HEK293 MP dye
CN(C(=O)c1cccs1)C1(C)CCS(=O)(=O)C1 (centres undefined) | i | 6 | i | i | 2 | i | x | x
CCCCCCCN1C(N(C)C)=NC[C@@H]1Cc1ccccc1 | i | 3 | 6.8* | i | 5 | i | 25* | i
COc1ccc(N2CCN(CC(=O)c3c(C)n(C)c4ccc(OC)cc34)CC2)cc1 | i | 7 | i | i | x | i | x | x
O=C(O)C(O)c1ccccc1 (centres undefined) | i | 2 | i | i | 6 | i | x | x
Fc1ccc(C(c2nnnn2Cc2ccco2)N2CCN(C3CCCCC3)CC2)cc1 (centres undefined) | i | -1 | i | i | -6 | i | 31* | i
COCc1cc(C)nc(SCC[N+](C)(C)CC(=O)c2ccc(Br)cc2)c1C#N | i | 4 | i | i | 0 | i | x | x
O=C(Cc1cccs1)N(Cc1ccco1)C1(C(=O)NC2CCCCC2)CCCCC1 | i | -1 | i | i | 3 | i | 55* | i
CN1CCN(c2nc(-c3ccccn3)nc3ccccc23)CC1 | i | 3 | 9.1* | i | -4 | i | 55* | -94*
O=C(O)c1ccc(/C=C2/SC(=S)N(Cc3ccccc3)C2=O)cc1 | i | x | i | i | 1 | i | x | x
COc1ccc(C(=O)N/N=C/c2cc3ccccc3[nH]c2=O)cc1 | i | 0 | i | i | 30* | i | 29* | -32*
CCn1c(COc2ccccc2)nc2ccccc21 | i | -3 | i | i | 2 | i | x | x
CCOc1ccc(-n2c(-c3ccccc3)c[n+]3c2CCC3)cc1 | i | -5 | i | i | -1 | i | 43* | -30*
Cc1c2cccn2cc[n+]1C | i | -1 | 6.6* | i | 6 | i | 58* | -53*
COc1ccc(Cl)cc1C(=O)NNC(=O)c1ccncc1 | i | 3 | i | i | 1 | i | x | x
COc1cccc(CNc2ccc(C)c(Cl)c2)c1 | i | -3 | i | i | 7 | i | x | x
COc1ccc(OC)c(C2CC(=O)C(C)C(c3cc(OC)ccc3OC)N2)c1 (centres undefined) | i | 2 | i | i | -1 | i | x | x
COc1cc(NC(=O)c2ccc3c(c2)S(=O)(=O)N=C2CCCCCN23)cc(OC)c1 | i | 3 | i | i | 0 | i | x | x
CC(=O)c1cccc(Nc2nc(=O)c3cccnc3s2)c1 | i | 8 | 7* | i | 1 | i | 48* | -44*
CC1CCN(S(=O)(=O)c2cccc(-c3cn4cc(Cl)ccc4n3)c2)CC1 | i | 3 | i | i | 5 | i | x | x
c1coc(CNc2nc(N3CCCCC3)nc3ccccc23)c1 | x | 5 | i | i | 5 | i | 13* | i
COCCCNc1ncnc2ccc(C)cc12 | i | 0 | i | i | 5 | i | 18* | -34*
CCCN1C2=NCCN2c2ccccc21 | i | 2 | 6.4* | i | 4 | i | 41* | -36*
NC(=O)c1ccsc1NC(=O)COC(=O)c1cccnc1Cl | i | -5 | x | x | 2 | x | x | x
CCOc1ccc(NC(=O)CNC(=O)c2nn(-c3ccc(OC)c(OC)c3)c(=O)c3ccccc23)cc1 | i | 4 | i | i | 1 | i | x | x
Cn1c(=O)[nH]c(=O)c2c1nc(Br)n2CCSc1ncccn1 | i | -1 | i | i | 1 | i | x | x
SMILES | ANO1 activ | IDE inh | CHT allo act | CHT block | IDE act | TMEM16A inh | CHT activ conf | HEK293 MP dye
CC(=O)N=c1c(C#N)cc2c(=O)n3cccc(C)c3nc2n1CCCOC(C)C | i | -1 | i | i | x | i | 44* | -45*
CC(=O)NC1=CC(=C[N+](=O)[O-])C=C1O | i | x | x | x | 4 | x | x | x
CCc1nc(NCc2ccco2)c2oc3ccccc3c2n1 | i | 5 | i | i | 6 | i | x | x
CCn1nccc1C(=O)Nc1ccc(C(=O)OC(C)C)cc1 | i | -6 | i | i | 2 | i | x | x
CCCN1C(=O)c2ccc(C(=O)Nc3cc(C)on3)cc2C1=O | i | 4 | i | i | 1 | i | 21* | -27*
O=C(CSc1cn[nH]n1)Nc1ccc(Cl)cc1Cl | i | -1 | i | i | 2 | i | x | x
Cc1ccc(S(=O)(=O)Nc2ccc(C(=O)N3CCN(c4ccccc4O)CC3)cc2)cc1[N+](=O)[O-] | i | -4 | i | i | 3 | i | x | x
Cc1cc(C)n2[nH]c(=O)c(N=Nc3cccc(C(F)(F)F)c3)c2n1 | i | -1 | 7.2* | i | 3 | i | 37* | -74*
CCC[n+]1c(C)sc2c3c(ccc21)CCCC3 | i | 2 | 11* | i | 4 | i | 82* | -69*
CCOC(=O)c1cn2nc(N3CCCC3)ccc2n1 | i | 0 | i | i | 1 | i | 35* | -38*
COc1ccccc1-n1c(-c2ccccc2)c[n+]2c1CCc1ccccc1-2 | i | 12 | 11*! | i | 5 | i | 32* | i
CCC(=O)c1ccc2c(c1)N(CCCN(C)C)c1ccccc1S2 | i | 5 | 9.1* | i | 1 | i | 29* | -45*
O=C(COc1ccc2c3c(c(=O)oc2c1)CCC3)NCC1CCC(C(=O)O)CC1 (centres undefined) | i | -15 | i | i | 6 | i | x | x
COC(=O)CN1C(c2cccc(Cl)c2)=Nc2ccc(Cl)cc2C1c1ccccc1 (centres undefined) | i | 7 | i | i | 6 | i | 30* | i
COc1ccccc1N(C(=O)c1ccco1)C(C(=O)NC1CCCC1)c1cccs1 (centres undefined) | i | 4 | 11* | i | 4 | i | 23* | i
